PubChem BioAssay (Tox21)
Results filed as inconclusive are left out. Activity calls are given as the source filed them. Unless noted, calls come from the whole dose curve; as a rule, active = well fitted curve in the direction sought with a large enough effect in the repeat runs; inconclusive = weak or mixed curves; inactive = no such curve, though single readings can be large; an effect the other way counts as inactive or inconclusive.

How the values were obtained:
[1] = target: Aryl hydrocarbon receptor (Homo sapiens) (UniProt P35869); experiment: qHTS assay to identify small molecule that activate the aryl hydrocarbon receptor (AhR) signaling pathway (AID 743085);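 note: HG2L7.5c1 human HepG2 liver cells with stably integrated DRE-driven firefly reporter; series mostly up to about 70 µM; nearly all actives have a fitted effect of over 15% in size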
Outline: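 HepG2 cells stably carrying a 20-DRE firefly luciferase reporter (HG2L7.5c1) treated with compound for 24 hr at 37C. Luciferase read by ONE-Glo luminescence, with CellTiter-Fluor viability read first.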

[2] = qHTS assay to identify small molecule that activate the aryl hydrocarbon receptor (AhR) signaling pathway - cell viability counter screen (AID 743086);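 note: HepG2 liver cells carrying the AhR DRE luciferase reporter; series mostly up to about 70 µM; nearly all actives have a fitted effect of over 45% in size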
Outline: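 HepG2-AhR-luc (HG2L7.5c1) cells, 4000/well, treated 24 h at 37 C with compound; viability measured as CellTiter-Fluor fluorescence after 30 min in the same wells as the luciferase read.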

[3] = target: Peroxisome proliferator-activated receptor gamma (Homo sapiens) (UniProt P37231); experiment: qHTS assay to identify small molecule agonists of the peroxisome proliferator-activated receptor gamma (PPARg) signaling pathway (AID 743094; active = well fitted activation curve with a large enough effect in the signal ratio in the repeat runs, not every such curve was filed as active; the % refers to the signal ratio)
Outline: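 Compounds dissolved in DMSO were added to PPARg UAS-bla HEK293H cells for 17 h at 37C, and reporter expression was quantified by fluorescence intensity after 1 h with LiveBLAzer B/G FRET substrate.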

[4] = qHTS assay to identify small molecule antagonists of the peroxisome proliferator-activated receptor gamma (PPARg) signaling pathway - cell viability counter screen (AID 743194); note: nearly all actives have a fitted effect of over 55% in size
Outline: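 Cytotoxicity counter screen in PPARg-bla HEK293H cells, same wells as reporter assay. Compounds plus 50 nM rosiglitazone (final) for 17 h at 37 C, then viability read by CellTiter-Glo luminescence.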

[5] = qHTS assay for small molecule agonists of the antioxidant response element (ARE) signaling pathway (AID 743202; active = well fitted activation curve with a large enough effect in the signal ratio in the repeat runs, not every such curve was filed as active; the % refers to the signal ratio)
Outline: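 Agonist mode reporter screen: HepG2 cells with ARE-controlled beta-lactamase are incubated with test compounds for 16 h at 37 C, and beta-lactamase activity is measured as fluorescence of cleaved B/G FRET substrate.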

[6] = qHTS assay for small molecule agonists of the antioxidant response element (ARE) signaling pathway - cell viability counter screen (AID 743203; calls by dose curve; note: nearly all actives have a fitted effect of over 55% in size)
Outline: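 Following 16 hrs of compound treatment at 37C, HepG2 cells with an ARE-controlled beta-lactamase gene were lysed with CellTiter-Glo. Luminescence was read after 30 min at room temperature.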

[7] = qHTS assay for small molecule activators of the heat shock response signaling pathway - cell viability counter screen (AID 743209); note: nearly all actives have a fitted effect of over 50% in size
Outline: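 Readout: CellTiter-Glo luminescence, 30 min at room temperature. System: HSE-bla HeLa cells, 1500/well, plated overnight. Treatment: compounds in DMSO, 5 h at 37 C.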

[8] = qHTS assay to identify small molecule agonists of the peroxisome proliferator-activated receptor delta (PPARd) signaling pathway - cell viability counter screen (AID 743211); note: nearly all actives have a fitted effect of over 55% in size
Outline: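 PPARd-bla HEK293H cells (3000/well) were pre-incubated 5 h at 37 C, then exposed to compound for 17 h at 37 C. After 2 h with LiveBLAzer substrate, CellTiter-Glo was added to the same wells; luminescence read after 30 min at room temperature.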

[9] = target: Peroxisome proliferator-activated receptor delta (Homo sapiens) (UniProt Q03181); experiment: qHTS assay to identify small molecule agonists of the peroxisome proliferator-activated receptor delta (PPARd) signaling pathway (AID 743212; calls by dose curve)
Outline: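 Quantitative high-throughput agonist screen in a HEK293H beta-lactamase reporter line under UAS control. Compounds in DMSO, at 37 C. Fluorescence read after 2 h with FRET substrate at room temperature.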

[10] = qHTS assay to identify small molecule antagonists of the peroxisome proliferator-activated receptor delta (PPARd) signaling pathway - cell viability counter screen (AID 743213); note: nearly all actives have a fitted effect of over 50% in size
Outline: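 PPARd-bla HEK293H cells (3000/well) got compound plus 300 nM L165041 agonist for 17 h at 37 C. Viability in the same wells came from CellTiter-Glo luminescence after 30 min at room temperature.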

[11] = target: Peroxisome proliferator-activated receptor delta (Homo sapiens) (UniProt Q03181); experiment: qHTS assay to identify small molecule antagonists of the peroxisome proliferator-activated receptor delta (PPARd) signaling pathway (AID 743215; active = well fitted inhibition curve with a large enough effect in the signal ratio in the repeat runs, not every such curve was filed as active; the % refers to the signal ratio;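 note: cells stimulated with agonist L165041 at 300 nM final during compound exposure; series mostly up to about 62 µM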)
Outline: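 HEK293H UAS-bla, PPARd; agonist L165041 300 nM final with cpd in DMSO; 37 C 17 h; FRET substrate, RT 2 h; fluorescence intensity.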

[12] = qHTS assay to identify small molecule agonists of the farnesoid-X-receptor (FXR) signaling pathway - cell viability counter screen (AID 743218); note: nearly all actives have a fitted effect of over 45% in size
Outline: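 Parallel cytotoxicity test: compound-treated (16 h, 37 C) HEK 293T FXR-bla reporter cells were lysed with CellTiter-Glo and luminescence recorded.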

[13] = qHTS assay to identify small molecule antagonists of the farnesoid-X-receptor (FXR) signaling pathway - cell viability counter screen (AID 743221; active = well fitted cell-killing curve with a large enough effect in the repeat runs, not every such curve was filed as active; note: nearly all actives have a fitted effect of over 50% in size)
Outline: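 GeneBLAzer FXR-UAS-bla HEK 293T cells, compound plus chenodeoxycholic acid (50 uM final), 16 h at 37 C. CellTiter-Glo added to the same wells after the beta-lactamase read; luminescence read after 30 min at room temperature as viability.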

[14] = target: Vitamin D3 receptor (Homo sapiens) (UniProt P11473); experiment: qHTS assay to identify small molecule agonists of the vitamin D receptor (VDR) signaling pathway (AID 743222; calls by dose curve)
Outline: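 In VDR-bla cells, compound-induced beta-lactamase expression is quantified by FRET substrate fluorescence. Treatment lasts 16 h at 37C; substrate develops 2 h at room temperature.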

[15] = qHTS assay to identify small molecule agonists of the vitamin D receptor (VDR) signaling pathway - cell viability counter screen (AID 743224); note: series mostly up to about 63 µM; nearly all actives have a fitted effect of over 50% in size
Outline: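 Plated VDR-bla cells (4 h, 37C) received compound, incubated 16 h, then LiveBLAzer substrate 2 h RT; CellTiter-Glo added afterwards, luminescence read at 30 min.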

[16] = target: Peroxisome proliferator-activated receptor gamma (Homo sapiens) (UniProt P37231); experiment: qHTS assay to identify small molecule antagonists of the peroxisome proliferator-activated receptor gamma (PPARg) signaling pathway (AID 743191; calls by dose curve; note: series mostly up to about 63 µM; nearly all actives have a fitted effect of over 30% in size)
Outline: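 GeneBLAzer PPARg UAS-bla HEK293H cells, 5 h post-plating, exposed to compounds 17 h at 37C. LiveBLAzer B/G FRET substrate added for 1 h at room temperature; beta-lactamase reporter read by fluorescence intensity.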

[17] = qHTS assay for small molecule activators of the heat shock response signaling pathway (AID 743210; active = well fitted activation curve with a large enough effect in the signal ratio in the repeat runs, with a control signal flat, not every such curve was filed as active; the % refers to the signal ratio;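 note: HeLa cells with beta-lactamase reporter driven by heat shock elements; series mostly up to about 63 µM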)
Outline: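 Quantitative high-throughput format using an engineered HeLa line in which heat shock response elements drive beta-lactamase; after 5 h with compound, cells received a B/G FRET substrate and fluorescence was read.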

[18] = target: Vitamin D3 receptor (Homo sapiens) (UniProt P11473); experiment: qHTS assay to identify small molecule antagonists of the vitamin D receptor (VDR) signaling pathway (AID 743223; active = well fitted inhibition curve with a large enough effect in the signal ratio in the repeat runs, not every such curve was filed as active; the % refers to the signal ratio)
Outline: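 VDR-bla cells were treated with compound plus 3 nM final 1alpha,25-dihydroxyvitamin D3 for 16 h at 37C. Beta-lactamase reporter read by B/G FRET substrate fluorescence after 2 h at room temperature. qHTS format.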

[19] = target: Bile acid receptor (Homo sapiens) (UniProt Q96RI1); experiment: qHTS assay to identify small molecule agonists of the farnesoid-X-receptor (FXR) signaling pathway (AID 743220; active = well fitted activation curve with a large enough effect in the signal ratio in the repeat runs, not every such curve was filed as active; the % refers to the signal ratio)
Outline: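 Beta-lactamase reporter under UAS control in GeneBLAzer FXR HEK 293T cells (5000/well) measured with LiveBLAzer FRET substrate after 2 h at room temperature. Compound exposure lasted 16 h at 37C.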

[20] = target: Bile acid receptor (Homo sapiens) (UniProt Q96RI1); experiment: qHTS assay to identify small molecule antagonists of the farnesoid-X-receptor (FXR) signaling pathway (AID 743217; active = well fitted inhibition curve with a large enough effect in the signal ratio in the repeat runs, not every such curve was filed as active; the % refers to the signal ratio)
Outline: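 GeneBLAzer FXR-UAS-bla HEK 293T, CDCA-stimulated (50 uM final). Compound treatment 16 h, 37 °C. Detection: beta-lactamase cleavage of B/G FRET substrate, fluorescence.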
% is set by controls: 0 for no effect and ±100 for the full control effect.

Sequence of Aryl hydrocarbon receptor (Homo sapiens) (P35869 whole entry, looked up): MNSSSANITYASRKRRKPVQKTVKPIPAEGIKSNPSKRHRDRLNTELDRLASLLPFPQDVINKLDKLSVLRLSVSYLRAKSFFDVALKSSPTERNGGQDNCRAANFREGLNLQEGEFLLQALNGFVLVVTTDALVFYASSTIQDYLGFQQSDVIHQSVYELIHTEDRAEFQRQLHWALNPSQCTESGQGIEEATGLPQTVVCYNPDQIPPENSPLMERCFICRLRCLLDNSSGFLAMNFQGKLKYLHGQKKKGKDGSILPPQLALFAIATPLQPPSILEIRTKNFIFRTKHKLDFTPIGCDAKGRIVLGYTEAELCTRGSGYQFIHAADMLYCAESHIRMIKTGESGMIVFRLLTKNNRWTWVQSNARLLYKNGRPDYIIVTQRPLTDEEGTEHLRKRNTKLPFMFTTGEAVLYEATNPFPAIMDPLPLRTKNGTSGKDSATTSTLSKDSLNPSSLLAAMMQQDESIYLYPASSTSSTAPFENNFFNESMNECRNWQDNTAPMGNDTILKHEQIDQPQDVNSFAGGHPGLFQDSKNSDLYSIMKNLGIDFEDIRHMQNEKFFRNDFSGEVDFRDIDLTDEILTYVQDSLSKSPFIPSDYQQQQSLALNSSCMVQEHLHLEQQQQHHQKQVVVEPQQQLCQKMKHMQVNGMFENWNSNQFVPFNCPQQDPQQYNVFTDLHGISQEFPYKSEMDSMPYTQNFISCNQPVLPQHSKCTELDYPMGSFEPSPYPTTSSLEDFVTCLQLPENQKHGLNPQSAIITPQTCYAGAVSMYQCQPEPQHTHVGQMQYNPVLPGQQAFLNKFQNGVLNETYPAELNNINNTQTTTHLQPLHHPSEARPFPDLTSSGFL
Sequence of Peroxisome proliferator-activated receptor gamma (Homo sapiens) (P37231 whole entry, looked up): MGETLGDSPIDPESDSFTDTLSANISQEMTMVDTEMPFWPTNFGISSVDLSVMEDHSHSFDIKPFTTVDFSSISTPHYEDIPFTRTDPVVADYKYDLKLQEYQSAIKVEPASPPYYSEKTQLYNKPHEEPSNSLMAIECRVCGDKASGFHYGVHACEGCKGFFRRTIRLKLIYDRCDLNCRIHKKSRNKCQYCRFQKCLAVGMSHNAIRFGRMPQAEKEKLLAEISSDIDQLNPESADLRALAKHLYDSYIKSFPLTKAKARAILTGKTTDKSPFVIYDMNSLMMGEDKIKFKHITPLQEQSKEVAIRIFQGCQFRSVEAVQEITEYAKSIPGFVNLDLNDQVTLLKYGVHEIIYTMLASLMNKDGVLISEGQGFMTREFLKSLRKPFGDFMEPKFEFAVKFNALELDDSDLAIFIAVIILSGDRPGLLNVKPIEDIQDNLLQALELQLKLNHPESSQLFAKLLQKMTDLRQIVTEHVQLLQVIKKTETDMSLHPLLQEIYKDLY
Sequence of Bile acid receptor (Homo sapiens) (Q96RI1 whole entry, looked up): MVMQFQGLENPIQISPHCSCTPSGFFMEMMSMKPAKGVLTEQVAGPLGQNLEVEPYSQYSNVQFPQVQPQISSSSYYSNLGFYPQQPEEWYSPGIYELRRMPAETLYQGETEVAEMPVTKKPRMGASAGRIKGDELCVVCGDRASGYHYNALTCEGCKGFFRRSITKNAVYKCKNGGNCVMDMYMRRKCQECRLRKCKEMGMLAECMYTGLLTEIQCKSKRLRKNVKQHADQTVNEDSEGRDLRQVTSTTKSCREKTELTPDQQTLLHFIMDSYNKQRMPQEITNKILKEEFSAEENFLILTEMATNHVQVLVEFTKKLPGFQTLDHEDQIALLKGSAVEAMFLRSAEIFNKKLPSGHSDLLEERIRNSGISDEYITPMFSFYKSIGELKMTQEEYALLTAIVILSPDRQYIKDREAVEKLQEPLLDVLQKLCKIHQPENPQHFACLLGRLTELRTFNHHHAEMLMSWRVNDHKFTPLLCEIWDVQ
Sequence of Vitamin D3 receptor (Homo sapiens) (P11473 whole entry, looked up): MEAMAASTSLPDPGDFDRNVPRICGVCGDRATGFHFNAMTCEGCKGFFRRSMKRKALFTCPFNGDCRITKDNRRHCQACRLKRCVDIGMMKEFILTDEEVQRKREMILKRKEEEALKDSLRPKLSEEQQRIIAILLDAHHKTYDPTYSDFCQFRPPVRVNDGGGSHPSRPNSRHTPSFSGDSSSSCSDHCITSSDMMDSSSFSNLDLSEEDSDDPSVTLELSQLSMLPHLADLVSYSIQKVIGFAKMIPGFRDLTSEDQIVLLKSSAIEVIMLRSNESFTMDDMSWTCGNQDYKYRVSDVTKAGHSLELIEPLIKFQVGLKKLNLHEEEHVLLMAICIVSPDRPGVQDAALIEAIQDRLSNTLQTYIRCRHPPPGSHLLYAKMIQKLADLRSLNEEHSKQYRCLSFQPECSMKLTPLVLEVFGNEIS
Sequence of Peroxisome proliferator-activated receptor delta (Homo sapiens) (Q03181 whole entry, looked up): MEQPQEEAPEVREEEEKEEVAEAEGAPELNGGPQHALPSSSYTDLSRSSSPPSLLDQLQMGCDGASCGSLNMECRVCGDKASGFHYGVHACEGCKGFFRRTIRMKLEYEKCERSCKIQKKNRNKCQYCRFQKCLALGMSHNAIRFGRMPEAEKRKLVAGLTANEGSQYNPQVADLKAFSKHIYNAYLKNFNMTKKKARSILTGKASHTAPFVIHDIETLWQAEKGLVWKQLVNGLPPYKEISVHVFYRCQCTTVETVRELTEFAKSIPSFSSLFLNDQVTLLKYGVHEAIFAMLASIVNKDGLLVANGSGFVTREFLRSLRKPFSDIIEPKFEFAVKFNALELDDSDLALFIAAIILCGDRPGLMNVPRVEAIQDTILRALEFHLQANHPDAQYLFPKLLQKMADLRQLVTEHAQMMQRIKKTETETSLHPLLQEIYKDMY

CC1(C)O[C@H]2CC(=O)OC[C@]23[C@H]2CC[C@@]4(C)[C@H](c5ccoc5)OC(=O)[C@H]5O[C@]54[C@]2(C)C(=O)C[C@@H]13
inactive: Potency [1] | Potency [2] | Potency [3] | outcome [4] | Potency [5] | outcome [6] | Potency [7] | outcome [8] | outcome [9] | outcome [10] | outcome [11] | outcome [12] | outcome [13] | outcome [14] | outcome [15]

CC(C)c1ccc(C=O)cc1
inactive: Potency [1] | Potency [2] | Potency [3] | outcome [16] | Potency [5] | outcome [6] | outcome [17] | outcome [8] | outcome [9] | outcome [10] | outcome [11] | outcome [12] | outcome [13] | outcome [14]

CCC[C@@H]1C[C@@H](C(=O)N[C@@H]([C@H]2O[C@H](SC)[C@H](O)[C@@H](O)[C@H]2O)[C@@H](C)O)N(C)C1
inactive: Potency [1] | Potency [2] | Potency [3] | outcome [4] | Potency [5] | outcome [6] | Potency [7] | outcome [17] | outcome [8] | outcome [9] | outcome [10] | outcome [11] | outcome [12] | outcome [13] | outcome [15]

N[C@@H](Cc1ccc(O)cc1)C(=O)O
inactive: Potency [1] | Potency [2] | Potency [3] | activity change, negative = cytotoxicity [4] 3.31% [at 13.2 µM] | activation [5] -7.61% [at 8.36 µM] | viability change, negative = cytotoxic [6] 19.5% [at 8.36 µM] | activity change, negative = cytotoxicity [7] -1.43% [at 13.2 µM] | activity change, negative = cytotoxicity [8] 3.38% [at 13.2 µM] | viability change, negative = cytotoxic [10] 14.5% [at 13.7 µM] | viability change, negative = cytotoxic [12] -2.1% [at 13.2 µM] | activity change, negative = cytotoxicity [13] -1.49% [at 13.2 µM] | activation [14] 10.9% [at 13.4 µM] | activity change, negative = inhibition [18] 1.57% [at 6.95 µM] | activity change, negative = cytotoxicity [15] 18.1% [at 13.2 µM]

Cc1ccc(C(C)NC(=O)[C@@H](NC(=O)OC(C)C)C(C)C)cc1 (stereo not given in full)
inactive: Potency [1] | Potency [2] | Potency [3] | outcome [4] | Potency [5] | outcome [6] | Potency [7] | outcome [17] | outcome [8] | outcome [9] | outcome [10] | outcome [12] | outcome [19] | outcome [13]

C=CC/C=C/C
inactive: Potency [1] | Potency [2] | Potency [3] | outcome [4] | Potency [5] | outcome [6] | outcome [17] | outcome [8] | outcome [9] | outcome [10] | outcome [20] | outcome [12] | outcome [19] | outcome [13] | outcome [15]

CCCCCCCCCCCCCCCCCC#N
inactive: Potency [1] | Potency [2] | Potency [3] | outcome [16] | Potency [5] | outcome [6] | outcome [17] | outcome [8] | outcome [9] | outcome [10] | outcome [12] | outcome [13] | outcome [15]

CCCC(=O)Nc1ccc(OCC(O)CNC(C)C)c(C(C)=O)c1 (stereo not given)
inactive: Potency [1] | Potency [2] | Potency [3] | outcome [4] | Potency [5] | outcome [6] | Potency [7] | outcome [17] | outcome [8] | outcome [9] | outcome [10] | outcome [11] | outcome [12] | outcome [13] | outcome [14] | outcome [18] | outcome [15]

CC(=O)O[Si](C)(OC(C)=O)OC(C)=O
inactive: Potency [1] | Potency [2] | Potency [3] | outcome [16] | Potency [5] | outcome [6] | Potency [7] | outcome [8] | outcome [9] | outcome [11] | outcome [13] | outcome [14] | outcome [18] | outcome [15]

COC(=O)c1cc(Cl)cc(Cl)c1
inactive: Potency [1] | Potency [2] | Potency [3] | outcome [16] | Potency [5] | outcome [6] | Potency [7] | outcome [8] | outcome [9] | outcome [10] | outcome [11] | outcome [12] | outcome [13] | outcome [15]
